# Laboratory results reported in PubChem BioAssay (NCATS).
# Values joined by “and” are separate entries in the source; they are usually repeats but may differ in a detail not shown here. Equal values may be shown once. Inconclusive results are not listed. A call without a number means that no potency is given here. More than one record can exist for a structure, and the calls need not agree. Active and inactive are the calls of the source. Calls come from the whole dose curve; as a rule, active = well fitted curve in the direction sought with a large enough effect; inconclusive = small, poorly fitted or top-dose-only effect, or another doubt; inactive = no such curve, though single readings can be large; an effect the other way counts as inactive or inconclusive.
# What was measured:
# [1] = system: W2; assay: qHTS profiling for inhibitors of Plasmodium falciparum proliferation (AID 504749); note: nearly all actives have a fitted effect of over 60% in size; note: potency is the fitted concentration of half-maximal effect; conditions: P. falciparum in erythrocytes, SYBR Green DNA, 72 h; series mostly up to 28.7 µM
# In short: (§1)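 SYBR Green fluorescence (ex 485 nm, em 535 nm) reports parasite DNA after 72 h compound exposure of infected red cells at 0.3% parasitemia, 2.5% hematocrit; signal normalized to 0.29 uM artemisinin and vehicle wells.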
# [2] = system: CRL-7250; assay: Cytotoxic Profiling of Annotated Libraries Using Quantitative High-Throughput Screening (AID 1296008); conditions: Five cell lines viability, CellTiter-Glo ATP luminescence, 48-72 h; max response: stronger effect = lower value; note: nearly all actives have a fitted effect of over 60% in size
# In short: (§2)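 Cells exposed to compounds for 48 or 72 hr at 37 degrees Celsius. Viability read as ATP-coupled luminescence with CellTiter-Glo after 10 min at room temperature.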
# [3] = system: HEK293; assay: as above; conditions: Five cell lines viability, CellTiter-Glo ATP luminescence, 48-72 h; max response: stronger effect = lower value
# In short: as §2
# [4] = system: HaCat; assay: as above; conditions: Five cell lines viability, CellTiter-Glo ATP luminescence, 48-72 h; max response: stronger effect = lower value
# In short: as §2
# [5] = system: KB-3-1; assay: as above; conditions: Five cell lines viability, CellTiter-Glo ATP luminescence, 48-72 h; max response: stronger effect = lower value
# In short: as §2
# [6] = system: NIH3T3; assay: as above; conditions: Five cell lines viability, CellTiter-Glo ATP luminescence, 48-72 h; max response: stronger effect = lower value
# In short: as §2
# [7] = system: CRL-7250; assay: qHTS assay to identify novel small-molecules to repurpose for Merkel cell carcinoma treatment (AID 1296009); conditions: MCC and control cell lines, CellTiter-Glo viability, 72 h; series mostly up to 44.8 µM; note: nearly all actives have a fitted effect of over 60% in size; note: potency is the fitted concentration of half-maximal effect
# In short: (§3)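 CellTiter-Glo luminescence after 72 hr compound exposure at 37 degree celsius gave cell viability. Libraries NPC and MIPE were run as 8- and 11-point dose responses; RLUs normalized to DMSO (negative) and no-cell (cytotoxicity) controls.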
# [8] = system: HEK293T; assay: as above; conditions: MCC and control cell lines, CellTiter-Glo viability, 72 h; at 44.8 µM (top of the series)
# In short: as §3
# [9] = system: MCC-13; assay: as above; conditions: MCC and control cell lines, CellTiter-Glo viability, 72 h; series mostly up to 46 µM
# In short: as §3
# [10] = system: MCC-26; assay: as above; conditions: MCC and control cell lines, CellTiter-Glo viability, 72 h; series mostly up to 46 µM
# In short: as §3
# [11] = system: MKL-1; assay: as above; conditions: MCC and control cell lines, CellTiter-Glo viability, 72 h; series mostly up to 46 µM
# In short: as §3
# [12] = system: MKL-2; assay: as above; conditions: MCC and control cell lines, CellTiter-Glo viability, 72 h; series mostly up to 46 µM
# In short: as §3
# [13] = system: UISO; assay: as above; conditions: MCC and control cell lines, CellTiter-Glo viability, 72 h; series mostly up to 46 µM
# In short: as §3
# [14] = system: WaGa; assay: as above; conditions: MCC and control cell lines, CellTiter-Glo viability, 72 h; series mostly up to 46 µM
# In short: as §3
# [15] = system: C33A; assay: Primary qHTS to identify gynecologic anti-cancer compounds using libraries of approved drugs and bioactive compounds (AID 1345084); conditions: Gynecologic cancer cell panel viability, ATPlite luminescence, 48 h; series mostly up to 57.5 µM; note: nearly all actives have a fitted effect of over 55% in size
# In short: (§4)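 Cytotoxicity screen measuring ATP content by luciferase luminescence. Each compound is applied at five concentrations for 48 h at 37 C with 5% CO2.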
# [16] = system: CAOV3; assay: as above; conditions: Gynecologic cancer cell panel viability, ATPlite luminescence, 48 h; series mostly up to 57.5 µM
# In short: as §4
# [17] = system: CASKI; assay: as above; conditions: Gynecologic cancer cell panel viability, ATPlite luminescence, 48 h; series mostly up to 57.5 µM
# In short: as §4
# [18] = system: NIH3T3; assay: qHTS assay to identify novel small-molecules to repurpose for Merkel cell carcinoma treatment (AID 1296009); conditions: MCC and control cell lines, CellTiter-Glo viability, 72 h; at 44.8 µM (top of the series) unless noted; note: nearly all actives have a fitted effect of over 60% in size; note: potency is the fitted concentration of half-maximal effect
# In short: as §3
# [19] = system: TAB165; assay: qHTS profiling for inhibitors of Plasmodium falciparum proliferation (AID 504749); note: nearly all actives have a fitted effect of over 60% in size; note: potency is the fitted concentration of half-maximal effect; conditions: P. falciparum in erythrocytes, SYBR Green DNA, 72 h; series mostly up to 28.7 µM
# In short: as §1
# [20] = system: HACAT; assay: qHTS assay to identify novel small-molecules to repurpose for Merkel cell carcinoma treatment (AID 1296009); conditions: MCC and control cell lines, CellTiter-Glo viability, 72 h; at 44.8 µM (top of the series) unless noted; note: nearly all actives have a fitted effect of over 60% in size; note: potency is the fitted concentration of half-maximal effect
# In short: as §3
structure (smiles),measurement,setting,value
CC(C)NCC(O)c1ccccc1Cl (stereo not given),Potency,[1],3.38 µM (active)
same,outcome,[2],inactive
same,outcome,[3],inactive
same,max response,[4],-6.64% (inactive)
same,max response,[5],-12% (inactive)
same,max response,[6],-1.73% (inactive)
same,outcome,[7],inactive
same,outcome,[8],inactive
same,Potency,[9],inactive
same,Potency,[10],inactive
same,Potency,[11],inactive
same,Potency,[12],inactive
same,Potency,[13],inactive
same,Potency,[14],inactive
same,Potency,[15],inactive
same,Potency,[16],inactive
same,Potency,[17],inactive
CCN(CC)C(=O)N[C@@H]1C=C2c3cccc4[nH]cc(c34)C[C@@H]2N(C)C1,outcome,[2],inactive
same,max response,[3],-11.8% (inactive)
same,max response,[4],-0.0252% (inactive)
same,max response,[5],-10.6% (inactive)
same,outcome,[6],inactive
same,outcome,[7],inactive
same,Potency,[9],inactive
same,Potency,[10],inactive
same,Potency,[11],inactive
same,Potency,[12],inactive
same,outcome,[18],inactive
same,Potency,[13],inactive
same,Potency,[14],inactive
same,Potency,[15],inactive
same,Potency,[16],inactive
same,Potency,[17],inactive
Clc1ccc(COC(Cn2ccnc2)c2ccc(Cl)cc2Cl)cc1 (stereo not given),Potency,[19],0.708 µM (active)
same,Potency,[1],1.2 µM (active)
same,max response,[2],1.02% (inactive)
same,outcome,[2],inactive
same,max response,[4],-11% (inactive)
same,max response,[5],-10.4% (inactive) and -10.7% (inactive)
same,outcome,[7],inactive
same,Potency,[9],inactive
same,Potency,[10],21.1 µM (active) and inactive
same,Potency,[11],23.7 µM (active) and inactive
same,Potency,[13],15 µM (active)
same,Potency,[14],inactive
CC(CCc1ccccc1)NC(C)C(O)c1ccc(O)cc1 (stereo not given),Potency,[1],4.26 µM (active)
same,max response,[2],-12.9% (inactive)
same,max response,[3],-17.5% (inactive)
same,outcome,[4],inactive
same,max response,[5],-11.3% (inactive)
same,max response,[6],-21.3% (inactive)
same,outcome,[20],inactive
same,Potency,[9],inactive
same,Potency,[10],inactive
same,Potency,[11],inactive
same,Potency,[12],inactive
same,Potency,[13],inactive
same,Potency,[14],inactive
same,Potency,[15],inactive
same,Potency,[16],inactive
same,Potency,[17],inactive
COc1ccc(C(=O)c2c(C)n(CCN3CCOCC3)c3ccccc23)cc1,Potency,[19],inactive
same,Potency,[1],inactive
same,max response,[2],-23.7% (inactive)
same,outcome,[2],inactive
same,max response,[3],-9.73% (inactive)
same,max response,[4],-26.9% (inactive)
same,outcome,[4],inactive
same,max response,[5],5.69% (inactive) and 21.2% (inactive)
same,max response,[6],-11.5% (inactive)
same,outcome,[6],inactive
same,outcome,[7],inactive
same,outcome,[20],inactive
same,Potency,[9],inactive
same,Potency,[10],inactive
same,Potency,[11],inactive
same,Potency,[12],inactive
same,outcome,[18],inactive
same,Potency,[13],inactive
same,Potency,[14],inactive
same,Potency,[15],inactive
same,Potency,[17],inactive
NP(N)(=O)NC(=O)c1ccc(F)cc1,Potency,[19],inactive
same,Potency,[1],inactive
same,outcome,[2],inactive
same,outcome,[3],inactive
same,outcome,[4],inactive
same,max response,[5],-13.3% (inactive)
same,max response,[6],4.85% (inactive)
same,outcome,[7],inactive
same,outcome,[20],inactive
same,outcome,[8],inactive
same,Potency,[9],inactive
same,Potency,[10],inactive
same,Potency,[11],inactive
same,Potency,[12],inactive
same,Potency,[13],inactive
same,Potency,[14],inactive
same,Potency,[15],inactive
same,Potency,[16],inactive
same,Potency,[17],inactive
N[C@@H](Cc1ccc(Oc2cc(I)c(O)c(I)c2)c(I)c1)C(=O)O,max response,[2],-1.97% (inactive)
same,outcome,[3],inactive
same,outcome,[4],inactive
same,max response,[5],6.84% (inactive)
same,max response,[6],-1.92% (inactive)
same,outcome,[20],inactive
same,outcome,[8],inactive
same,Potency,[9],inactive
same,Potency,[10],inactive
same,Potency,[11],inactive
same,Potency,[12],inactive
same,Potency,[13],inactive
same,Potency,[14],inactive
same,Potency,[15],inactive
same,Potency,[16],inactive
same,Potency,[17],inactive
CC1NCCOC1c1ccccc1 (stereo not given),Potency,[19],inactive
same,max response,[2],1.98% (inactive)
same,outcome,[3],inactive
same,outcome,[4],inactive
same,max response,[5],-11.6% (inactive)
same,max response,[6],1.83% (inactive)
same,outcome,[20],inactive
same,outcome,[8],inactive
same,Potency,[9],inactive
same,Potency,[10],inactive
same,Potency,[11],inactive
same,Potency,[12],inactive
same,Potency,[13],inactive
same,Potency,[14],inactive
same,Potency,[15],inactive
same,Potency,[17],inactive
N[C@@H]1C[C@H]1c1ccccc1,max response,[2],-2.94% (inactive)
same,max response,[3],-4.85% (inactive)
same,outcome,[4],inactive
same,max response,[5],-0.335% (inactive)
same,max response,[6],3.17% (inactive)
same,outcome,[20],inactive
same,Potency,[9],inactive
same,Potency,[10],inactive
same,Potency,[11],inactive
same,Potency,[12],inactive
same,Potency,[13],inactive
same,Potency,[14],inactive
same,Potency,[15],inactive
same,Potency,[16],inactive
FC(F)(F)c1cccc(C2=CCN(CCc3ccc4ccccc4c3)CC2)c1,Potency,[19],inactive
same,Potency,[1],inactive
same,max response,[2],-12.8% (inactive)
same,outcome,[3],inactive
same,outcome,[4],inactive
same,max response,[5],-4.6% (inactive)
same,outcome,[6],inactive
same,outcome,[20],inactive
same,outcome,[8],inactive
same,Potency,[9],inactive
same,Potency,[10],inactive
same,Potency,[11],inactive
same,Potency,[12],inactive
same,outcome,[18],inactive
same,Potency,[13],inactive
same,Potency,[14],inactive
same,Potency,[15],inactive
same,Potency,[16],inactive
same,Potency,[17],inactive
O=C1CC[C@@]2(O)[C@H]3Cc4ccc(O)c5c4[C@@]2(CCN3CC2CC2)[C@H]1O5,max response,[2],-7.93% (inactive)
same,outcome,[2],inactive
same,outcome,[4],inactive
same,max response,[5],6.29% (inactive)
same,outcome,[5],inactive
same,max response,[6],-0.716% (inactive)
same,outcome,[6],inactive
same,outcome,[7],inactive
same,outcome,[20],inactive
same,Potency,[9],inactive
same,Potency,[10],inactive
same,Potency,[11],inactive
same,Potency,[12],inactive
same,outcome,[18],inactive
same,Potency,[13],inactive
same,Potency,[14],inactive
same,Potency,[15],inactive
same,Potency,[16],inactive
same,Potency,[17],inactive
